# D2 ag-1 – activates the human D2 dopamine receptor; P14416; HEK293 T-REx D2 cells, calcium flux agonist mode; activation, % at 2 µM; hit rate 0.53% among 340,000;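 active = activation over 3 SD above normal in the single-dose calcium agonist read, cut at about 30% in these data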; also: 0% is about no effect
# Target sequence (P14416 whole entry, looked up): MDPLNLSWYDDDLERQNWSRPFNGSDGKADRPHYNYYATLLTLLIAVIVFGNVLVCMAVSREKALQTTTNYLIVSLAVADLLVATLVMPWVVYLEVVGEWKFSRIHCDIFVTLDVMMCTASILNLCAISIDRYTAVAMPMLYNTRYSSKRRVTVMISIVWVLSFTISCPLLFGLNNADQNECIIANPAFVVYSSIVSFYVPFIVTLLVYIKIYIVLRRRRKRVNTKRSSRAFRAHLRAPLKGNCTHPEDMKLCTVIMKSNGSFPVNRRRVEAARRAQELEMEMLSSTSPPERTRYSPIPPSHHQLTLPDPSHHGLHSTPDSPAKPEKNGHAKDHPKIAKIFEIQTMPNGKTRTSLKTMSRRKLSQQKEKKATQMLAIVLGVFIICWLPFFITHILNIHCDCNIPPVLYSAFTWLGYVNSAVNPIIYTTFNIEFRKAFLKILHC
#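 Agonism scored from kinetic calcium signal (1 read/sec, 180 s) following compound pin transfer, after a 10 s baseline. Cells: HEK293 Trex line expressing inducible D2 receptor coupled to calcium, dye-loaded after overnight culture at 30 C.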
# D2 antagonist – D2 dopamine receptor (human) antagonism | inhibition, % at 10 µM | AID 485344 | HEK293 TREx D2 cells, calcium flux, dopamine EC80 | hit rate 2% among 340,000; in the data active = inhibition above about 30%; inactive = below that, where a call was filed; also: 0% is about no effect
#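 Compounds are added to dye-loaded, induced HEK293 T-REx cells coupled to calcium release via D2; after a 3 min kinetic read an EC80 dopamine stimulus is given and fluorescence is recorded for 3 more min.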
# D2 PAM-1 – positive allosteric modulators of human D2 dopamine receptor | potentiation, % (test concentration not listed) | DiscoveRx D2 beta-arrestin cells, luminescence, 90 min; 100% = 57 uM dopamine signal | hit rate 0.23% among 360,000; in the data active = potentiation above about 50%
#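 D2 cells co-treated with compound plus 50 nM dopamine (EC20) for 90 min at 37 deg C to detect potentiation. Beta-arrestin recruitment was read as enzyme-fragment luminescence after 1 h at ambient temperature. Full response was set by 57 uM dopamine.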
# D2 ag-2 – human D2 receptor agonism in beta-arrestin assay. P14416. DiscoveRx PathHunter D2 beta-arrestin, luminescence, 90 min; 100% = 57 uM dopamine signal. activation, % (no concentration beside the values). hit rate 0.084% among 360,000; in the data active = activation above about 40%
#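 Agonist mode: compounds alone added to overnight-plated D2 PathHunter cells for 90 min at 37 C, with 57 uM final dopamine (EC100) defining full response. Beta-arrestin recruitment detected by chemiluminescent reagent, read after 1 h at ambient temperature.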
# D2 PAM-2 – positive allosteric modulators of human D2 dopamine receptor; HEK293 T-REx D2, calcium flux, EC20 dopamine potentiation; P14416; AID 485347; hit rate 0.34% among 340,000; potentiation, % at 10 µM;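 active = potentiation over 3 SD above the plate norm, cut at about 30% in these data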; also: 0% is about no effect
#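 Tetracycline-induced HEK293 T-REx cells force-coupled to calcium signalling expressed D2; compounds were pin-added after a 10 s baseline, read kinetically 180 s, then an EC20 dopamine challenge followed with a further 180 s calcium read.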
# The depositor's hits bear a star; ? = inconclusive; . = not tested or not shown; ! = a repeat was not active. This is a sample that favours compounds with a hit; in the whole collection about 2.4% have one here.
SMILES,D2 ag-1,D2 antagonist,D2 PAM-1,D2 ag-2,D2 PAM-2
O=Cc1c(C(=O)O)n(CC(=O)O)c2ccccc12,2,-14,69*,13,2
CC(=O)C1=C(C)NC(C)=C(C(C)=O)C1c1ccccc1,0,-1,8,41*,4
Oc1ccccc1N1CCN(CC(O)COC2CCCc3ccccc32)CC1 (stereo not drawn),11,40*,-8,-1,-22
O=C(NC(=S)N1CCN(C/C=C/c2ccccc2)CC1)c1c(F)cccc1F,0,-12,-7,-3,-3
Cc1cc(C(=O)N2CCN(C/C=C/c3ccccc3)CC2)no1,1,6,-9,0,1
C[C@@H]1CN([C@H](C)CO)C(=O)c2c(c3ccccc3n2C)-c2ccccc2CO[C@H]1CN(C)Cc1ccc(Oc2ccccc2)cc1,.,.,.,2,.
CC(=O)N1CCc2cc(S(=O)(=O)NC(CC(C)C)C(=O)N3CCCC3)ccc21 (stereo not drawn),-1,4,-4,-1,-11
CN(C)c1ccc(N/C=C/C(=O)c2ccco2)cc1,0,-4,55*,8,0
Cc1c(NC(=O)c2ccc(C(C)(C)C)cc2)cccc1[N+](=O)[O-],-1,-9,14,4,-6
Nc1nc(N)c2ncn(C3C=CC(CO)C3)c2n1 (stereo not drawn),.,.,-6,-6,.
O=c1c2ccccc2[nH]c(=S)n1CCCN1CCN(c2ccccc2)CC1,1,-24,?,?,5
CCN1CCN(C(=O)c2ccc3c(c2)c(C)c(C)n3Cc2ccccc2)CC1,0,38*,-16,-1,-32
CC(C)c1cnc2c(c1SCc1ccc([N+](=O)[O-])cc1)c(=O)n(C)c(=O)n2C,-1,.,.,.,-2
CCN(CC)C(=O)CN1C(=O)COc2ccc(S(=O)(=O)N3CCOCC3)cc21,0,.,.,.,-1
Cc1c(NC(=O)CSc2ccccc2F)c(=O)n(-c2ccccc2)n1C,-1,-16,0,-3,46*
Cc1ccc(C)c(OCCN2C(=O)NC3(CCc4ccccc4C3)C2=O)c1 (stereo not drawn),1,33*,-27,-4,-3
COc1ccc(N(CC(=O)NCCc2ccccc2)S(=O)(=O)c2ccccc2)c(OC)c1,1,.,.,.,18
COc1cccc(CCNC(=O)c2ccc(Cn3c(SCc4ccccc4)nc4cccnc43)cc2)c1,.,.,.,.,-7
COc1ccc(CCNC(=S)NC2CCN(Cc3ccccc3)CC2)cc1OC,0,32*,-13,-1,-37
CCOC(=O)C1CCN(C(=O)C2CCN(c3nnc(C)c4c(C)n(-c5ccccc5)nc34)CC2)CC1,0,.,.,.,6
COc1ccc(C(C)(C)NC(=O)C2CCC(=O)N(CCCN3CCCC3=O)C2)cc1 (stereo not drawn),0,33*,-9,-2,-13
CSc1ccc(CCNC(=O)c2ccc(-c3nc(COc4ccc(C)cc4)c(C)o3)cc2)cc1,0,.,.,.,3
C=CCC1(O)C(=O)N2C(=C1C(=O)N1CCOCC1)c1ccccc1CC2(C)C (stereo not drawn),1,45*,-6,-2,-7
Cc1cc(/C=N/n2cnnc2)c(C)n1-c1ccc(C(=O)O)cc1,-1,3,-3,-1,6
Cc1ccc(C(=O)c2sc(Nc3ccccc3)c(S(=O)(=O)c3ccccc3)c2N)c(C)c1,.,.,.,.,17
SMILES,D2 ag-1,D2 antagonist,D2 PAM-1,D2 ag-2,D2 PAM-2
O=C(O)c1cc(S(=O)(=O)O)ccc1O,0,42*,-7,-1,0
Cc1ccc(C2(C(F)(F)F)NC(=O)N3C(=C2C#N)Nc2ccccc23)cc1 (stereo not drawn),0,-11,-2,-3,-4
O=C(COc1ccccc1F)Nc1ccccc1C(=O)OCc1cc(=O)n2nc(C3CC3)sc2n1,-2,.,.,.,-3
O=C(N/N=C/c1ccc(O)cc1)c1csc2ccccc12,0,32*,-5,1,4
CC[C@]12CCCN3CCc4c(n(c5ccccc45)[C@](O)(C(=O)OC)C1)[C@@H]32,1,-11,13,-4,14
CN1C(C(=O)Nc2ccc(OC(F)(F)F)cc2)=CC(c2ccc3c(c2)OCO3)=NS1(=O)=O,0,-20,-2,2,75*!
COc1cc(NC(=O)c2ccccc2-n2cnnn2)cc(OC)c1,0,-7,-2,-2,-7
Cn1c(=O)c2ccccc2n(CC(=O)NCCC2=CCCCC2)c1=O,0,41*,-3,2,-10
CCOc1ccc(S(=O)(=O)NC2=NCCCCC2)cc1,0,-7,1,-2,71*
CCn1cc(C(=O)OCc2ccccc2)c(=O)c2ccc(C)nc21,0,-5,-23,-3,-4
O=C(Nc1ccc(OC(F)(F)F)cc1)c1cnc2n(c1=O)CCS2,0,-4,-3,-3,6
COC(=O)c1sccc1NC(=O)Cc1ccc(Br)cc1,-1,42*,-8,2,-6
C/C(N)=C(/C#N)C(=O)COC(=O)c1cc(-c2ccc(Br)cc2)nc2ccccc12,2,47*,-1,7,-12
COc1ccc(NC2=Nc3ccccc3CC2)cc1,2,46*,-28,-2,-39
COc1ccc(-c2cn3nc(SCC(=O)Nc4cccc(C)c4C)ccc3n2)cc1,.,.,.,.,8
CCN(c1cccc(C)c1)S(=O)(=O)c1ccc2c(c1)CCN2C(C)=O,-1,2,-36,-1,-15
COc1cc(O)c2c(c1)OC(C)(C)CC2=O,1,4,-5,-2,.
Brc1ccc(-c2cn3nc4c(nc3n2)CCCC4)cc1,0,8,-10,-1,-7
CC(C)Cn1cnc2c1c(=O)n(CC(=O)NC(=O)NC(C)(C)C)c(=O)n2Cc1ccccc1,0,14,2,-3,31*
CCOC(=O)/C(=C/C=C1\Sc2cc(OCC)c(OCC)cc2N1CC)C(C)=O,88*,72*,-7,2,-20
Cc1ccc(NC2=C(Cl)C(=O)c3ccccc3C2=O)cc1,0,16,21,8,-4
O=C1c2cccc([N+](=O)[O-])c2C(=O)N1CCO,1,6,-1,-1,40*
CC(C)OC(=O)CSc1nnc2c3ccccc3n(C)c2n1,-1,37*,-1,-3,7
N/C(=N\OC(=O)c1cc(-c2ccccc2)nc2ccccc12)c1ccccn1,-2,24,7,48*,-2
O=C(CCN1CCN(c2ccc([N+](=O)[O-])cc2)CC1)c1ccc(Cl)cc1,2,34*,-1,2,-8
O=C(CN1CCc2ccccc2C1)N1CCN(S(=O)(=O)c2ccccc2)CC1,35*,7,-5,6,-11
COc1ccc(C(C(=O)NCC2CCCO2)N(C(=O)CNC(=O)c2ccco2)c2cc(C)cc(C)c2)cc1OC (stereo not drawn),0,-21,-6,0,34*
